Structures are written as SMILES. Results filed as inconclusive are left out. Where a call stands in place of a potency, no number is given. Calls of active or inactive are those of the source. Calls come from the whole dose curve; as a rule, active = well fitted inhibition curve with a large enough effect; inconclusive = small, poorly fitted or top-dose-only effect; inactive = flat fitted curve, though single readings scatter.
Potency is the fitted concentration of half-maximal effect.

The assay in a line: qHTS for differential inhibitors of proliferation of Plasmodium falciparum line Dd2 (AID 1882). Note: nearly all actives have a fitted effect of over 65% in size. As to conditions: Potency: Plasmodium falciparum Dd2 proliferation inhibition; series mostly up to 28.7 µM. The source says: NIH Molecular Libraries Probe Production Network [MLPCN]
NIH National Institute of Allergy and Infectious Diseases [NIAID]
NIH Chemical Genomics Center [NCGC]
Assay Provider: Xinzhuan Su, NIAID
Plasmodium falciparum is a virulent malarial parasite that kills 1-2 million people worldwide each year. Transmitted by mosquitoes, the sporozoite form of the parasite enters the blood stream to infect hepatocytes, where they become merozoites that infect red blood cells (erythrocytes). Within erythrocytes, merozoites begin a […] cycle of growth and division, after which the parasite is released to infect new red blood cells. Gametocytes, which form within erythrocytes as well, circulate in the bloodstream and are ingested by the mosquito, thereby completing the life cycle. To profile malarial isolates for differential chemical responses and to identify inhibitors of malarial growth, an assay that measures P. falciparum growth and replication within erythrocytes was employed. This assay uses a DNA binding fluorescent dye (SYBR Green) to detect parasite DNA following cell lysis. Because mature erythrocytes lack DNA, only Plasmodium-derived DNA is detected. The P. falciparum line Dd2, derived from a malarial isolate from […], was used.
NCGC Assay Protocol Summary:
The SYBR Green viability assay was adapted from a method described previously (Plouffe et al., 2008). For screening 3 ul culture medium was dispensed into 1536 well black clear bottom plates (Aurora Biotechnologies) using a Multidrop Combi (Thermo Fisher Scientific Inc.), 23 nL compounds in DMSO were added by a pin tool (Kalypsys), and 5 ul of erythrocytes infected with P. falciparum line Dd2 (0.3% parasitemia, 2.5% hematocrit final concentration) were added. The plates were incubated at 37 C in a humidified incubator in 5% CO2 for 72 h, and 2 ul lysis buffer (20 mM Tris HCl, 10 mM EDTA, […]% saponin, 1.6% triton X, 10X SYBR Green I supplied as 10,000X […] by Invitrogen) was added to each well. The plates were mixed for 25 sec with gentle shaking and incubated overnight at room temperature in the dark. The following morning, fluorescence intensity at 485(14) nm excitation and 535(25) nm emission wavelengths was measured on an EnVision (Perkin Elmer) plate reader. Plate reads were normalized relative to the control inhibitor (0.29 uM artemisinin) and vehicle (DMSO) wells present on each plate and then corrected by an algorithm using vehicle-only control plates at the beginning and end of the compound plate stack.
Plouffe D, Brinker A, McNamara C, Henson K, Kato N, Kuhen K, Nagle A, Adrian F, Matzen JT, Anderson P, Nam TG, Gray NS, Chatterjee A, Janes J, Yan SF, Trager R, Caldwell JS, Schultz PG, Zhou Y, Winzeler EA. […] Proc Natl Acad Sci U S A. 2008, 105(26), pp 9059-64.
Regarding `CN(C)CC[C@@H](c1ccc(Cl)cc1)c1ccccn1`, the Potency is 3.98 µM (active).

Consider `O=C1N=C(O)CN1/N=C/c1ccc(-c2ccc([N+](=O)[O-])cc2)o1`, for which the Potency entry is “inactive”.

As to `CSc1ccc2c(c1)C(N1CCN(C)CC1)Cc1ccccc1S2` (stereo not drawn), the Potency is 8.91 µM (active).

Regarding `CC(C(O)c1ccc(O)cc1)N1CCC(Cc2ccccc2)CC1` (stereo not drawn), the Potency was 10 µM (active).

As to `C#CCN(C)Cc1ccccc1`, the Potency entry was “inactive”.

Take `C=Cc1c(C)c2cc3[nH]c(cc4nc(cc5nc(cc1[nH]2)C(C)=C5CCC(=O)O)C(CCC(=O)O)=C4C)c(C)c3C=C`: the Potency entry was “inactive”.

For `CCN(CC)CCCC(C)Nc1c2ccc(Cl)cc2nc2ccc(OC)cc12` (stereo not drawn), the Potency is 0.126 µM (active).

Turning to `OCCN1CCN(CCCN2c3ccccc3Sc3ccc(Cl)cc32)CC1`, the Potency was 7.94 µM (active).

Take `CN(C)CCOC(C)(c1ccccc1)c1ccccn1` (stereo not drawn): the Potency is 10 µM (active).

`CCN(CC)CCOC(=O)C1(C2CCCCC2)CCCCC1`: the Potency is 5.01 µM (active).

As to `CC(C)C(=O)c1c(C(C)C)nn2ccccc12`, the Potency result is “inactive”.

With `NC(N)=NCCC[C@H](N)C(=O)O`, the Potency entry is “inactive”.

In the case of `CCCCCCCCCCCCCCCC(=O)NCCO`, the Potency entry was “inactive”.

As for `CC1=C(CC(=O)O)c2cc(F)ccc2/C1=C\c1ccc(S(C)(=O)=O)cc1`, the Potency entry was “inactive”.

Regarding `CCN(CC)CCNC(=O)c1cc(Cl)c(N)cc1OC`, the Potency result was “inactive”.

As to `COc1ccc(Cl)cc1C(=O)NCCc1ccc(S(=O)(=O)NC(=O)NC2CCCCC2)cc1`, the Potency result is “inactive”.

`C[C@](N)(Cc1ccc(O)cc1)C(=O)O`: the Potency result is “inactive”.

Turning to `NC(=O)c1ncn([C@@H]2O[C@H](CO)[C@@H](O)[C@H]2O)n1`, the Potency entry is “inactive”.

For `CCCn1cnc2c1c(=O)n(CCCCC(C)=O)c(=O)n2C`, the Potency entry was “inactive”.

With `CSc1ccc2c(c1)N(CCC1CCCCN1C)c1ccccc1S2` (stereo not drawn), the Potency was 12.6 µM (active).

Take `CC(C)NC[C@H](O)c1ccc(O)c(O)c1`: the Potency entry is “inactive”.

With `CNCC(O)c1ccc(O)c(O)c1` (stereo not drawn), the Potency entry was “inactive”.

As for `CC1=C(CC(=O)O)c2cc(F)ccc2/C1=C\c1ccc(S(C)=O)cc1` (stereo not drawn), the Potency result was “inactive”.

On to `Cc1cc(N)c2ccccc2[n+]1CCCCCCCCCC[n+]1c(C)cc(N)c2ccccc21`, for which the Potency was 2.24 µM (active).

On to `Nc1cc(=O)[nH]c(N)n1`, for which the Potency entry is “inactive”.

On to `CN(C)CCCN1c2ccccc2Sc2ccc(Cl)cc21`, for which the Potency was 12.6 µM (active).

For the compound `CC(=O)OCC(=O)[C@@]1(O)CC[C@H]2[C@@H]3CCC4=CC(=O)CC[C@]4(C)[C@H]3C(=O)C[C@@]21C`, the Potency result was “inactive”.

For `N=c1c[n+](N2CCOCC2)[n-]o1`, the Potency result is “inactive”.

On to `CC(C)(C(=O)O)c1ccc(C(O)CCCN2CCC(C(O)(c3ccccc3)c3ccccc3)CC2)cc1` (stereo not drawn), for which the Potency result was “inactive”.

Regarding `CC(CN1c2ccccc2Sc2ccccc21)N(C)C` (stereo not drawn), the Potency is 5.01 µM (active).

Regarding `COC(=O)C1=C(C)NC(C)=C(C(=O)OC)C1c1ccccc1[N+](=O)[O-]`, the Potency entry was “inactive”.

With `C[C@H]1O[C@@H](n2cc(F)c(=O)[nH]c2=O)[C@H](O)[C@@H]1O`, the Potency entry is “inactive”.

Consider `CC(C)(C)c1onc(OCP(=O)(O)O)c1CC(N)C(=O)O` (stereo not drawn), for which the Potency result was “inactive”.

The values are drawn from PubChem BioAssay (NCATS).
